SARS PLpro yeast – SARS-CoV PLP inhibition in yeast; AID 485353; Potency, µM (top dose mostly 32.9 µM), hits mostly activators; actives 0.19% (n = 330,000); S. cerevisiae expressing SARS-CoV PLpro, growth rescue; note: nearly all actives have a fitted effect of over 55% in size
Pf growth 96h – P. falciparum growth inhibition at 96 hour, primary screen for plastid delayed-death inhibitors | P. falciparum luciferase reporter growth, 96 h | Potency, µM (top dose mostly 28.7 µM), actives largely listed as inhibitors | actives 6.9% (n = 320,000) | AID 504834; active = well fitted inhibition curve with a large enough effect; inconclusive = small, poorly fitted or top-dose-only effect, or another doubt; inactive = no such curve, though single readings can be large or run the other way
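Cell-based qHTS: luciferase-tagged P. falciparum in erythrocytes (2% hematocrit, 0.05% parasitemia final) incubated with compounds for 96 hours, 37 C, 5% CO2; luciferase detection reagent then added and luminescence measured.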
RE007 growth inh – less growth of the S. pombe RE007 Vpr strain; S. pombe RE007 Vpr strain, BacTiter-Glo ATP luminescence, 24 h; Potency, µM (doses to about 92.2 µM), actives largely listed as inhibitors; actives 0.21% (n = 360,000); active = well fitted falling curve with a large enough effect; inconclusive = small, poorly fitted or top-dose-only effect; inactive = no such curve, though single readings can be large or run the other way; note: nearly all actives have a fitted effect of over 50% in size
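Fission yeast strain RE007, carrying one chromosomally integrated HIV-1 vpr copy, was seeded at OD 0.01 in PMG+AL medium with 23 nL pinned compound. After 24 h at 30 °C and 99% humidity, viability was read by BacTiter-Glo luminescence.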
NS1 inh – inhibitors of influenza NS1 protein function; Potency, µM (highest dose often 46.1 µM); actives 0.4% (n = 270,000); AID 2326; note: actives are rising curves; nearly all actives have a fitted effect of over 50% in size
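Compounds were scored for reversing the slow growth caused by influenza A NS1 in S. cerevisiae, measured by optical density at 600 nm. Assay medium contained 2% galactose at pH 6.0; NS1-free yeast of the same strain were the positive control.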
Pf growth 48h – inhibits P. falciparum growth in the first generation, 48 h. AID 504832. actives 5.9% (n = 310,000). P. falciparum luciferase growth in erythrocytes, 48 h. Potency, µM (top dose mostly 28.7 µM), usual class: inhibitors; active = well fitted inhibition curve with a large enough effect; inconclusive = small, poorly fitted or top-dose-only effect, or another doubt; inactive = no such curve, though single readings can be large or run the other way
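Luciferase-expressing P. falciparum in infected erythrocytes (2% hematocrit, 0.1% parasitemia final) in RPMI 1640/0.5% Albumax were exposed to compound for 48 hours at 37 C, 5% CO2; growth read as luminescence.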
Large screens that a line does not name were inactive. Compounds with a hit are over-represented: about 9.5% of the library has one in this group of screens. Unless noted, calls come from the whole dose curve.

O=C(COc1ccc(F)cc1)Nc1nc(-c2cccnc2)cs1	none (no result: SARS PLpro yeast, Pf growth 96h, NS1 inh, Pf growth 48h)
Cc1cc(C)c(O)c(-c2cc(C(=O)Nc3ccc(S(=O)(=O)N4CCOCC4)cc3)[nH]n2)c1	Pf growth 48h 5.86µM (no result: Pf growth 96h)
O=C(NCc1ccccc1)N(Cc1cc2cc3c(cc2[nH]c1=O)OCCO3)CC1CCCO1 (stereo unspecified)	Pf growth 96h 8.28µM (no result: Pf growth 48h)
CCN(CC)C(=O)N[C@H]1C[C@@H]2c3cccc4[nH]cc(c34)C[C@H]2N(C)C1	Pf growth 96h 0.93µM, Pf growth 48h inconclusive
O=S(=O)(/C=C/c1ccccc1)Oc1ccccc1	Pf growth 96h 3.29µM (no result: Pf growth 48h)
O=C(c1ccco1)N1CCN(C2CC(=O)N(c3ccc(F)c(Cl)c3)C2=O)CC1 (stereo unspecified)	RE007 growth inh inconclusive
O=C(CCc1ccccc1)NNC(=O)c1ccccc1F	none
Cc1cc(C)c(S(=O)(=O)NCC2CCC(C(=O)NCCCN3CCC(C)CC3)CC2)c(C)c1 (stereo unspecified)	Pf growth 48h 9.3µM
CCS(=O)(=O)N1CCCC(C(=O)NCCCN2CCCC2=O)C1 (stereo unspecified)	Pf growth 96h 10µM
CC(C)C(C(=O)NC1CCCC1)N1CCN(c2ncccc2C#N)CC1 (stereo unspecified)	none (no result: SARS PLpro yeast, Pf growth 96h, NS1 inh, Pf growth 48h)
CNCCCC1c2ccccc2C=Cc2ccccc21	Pf growth 96h 12µM, Pf growth 48h inconclusive
O=C(Cc1coc2cc(O)ccc12)NNC(=O)c1ccc(Br)s1	none (no result: Pf growth 96h, NS1 inh, Pf growth 48h)
Cc1cc(C)c(S(=O)(=O)N2CCN(c3ccc([N+](=O)[O-])c(NCc4ccco4)c3)CC2)c(C)c1	Pf growth 96h 3.7µM, NS1 inh inconclusive, Pf growth 48h inconclusive
O=C(Cn1c(=O)oc2cc(S(=O)(=O)N3CCCC3)ccc21)NC1CCCCC1	Pf growth 96h inconclusive
CCCc1cc(C(N)=O)c(NC(=O)C2CCCO2)s1 (stereo unspecified)	none (no result: Pf growth 96h)
Cn1c(=O)c2c(SCC(=O)N3CCCC3)nc(CC(C)(C)C)nc2n(C)c1=O	SARS PLpro yeast inconclusive, Pf growth 96h 13µM
Cn1c(N2CCN(C(c3ccccc3)c3ccccc3)CC2)nc2c1c(=O)[nH]c(=O)n2C	Pf growth 96h inconclusive, Pf growth 48h inconclusive
CCOC(=O)CC(=O)CSc1ncnc2c1nnn2-c1ccc(OC)cc1	Pf growth 48h inconclusive (no result: NS1 inh)
CCN(C(=O)Cn1c(=O)oc2cc(S(=O)(=O)N3CCOCC3)ccc21)c1ccccc1	Pf growth 96h 4.15µM, Pf growth 48h inconclusive
O=C(NCc1ccc2c(c1)OCO2)c1ccc(S(=O)(=O)N2CCCCC2)cc1	none (no result: Pf growth 96h)
Cc1cccc(C(=O)O)c1C[C@H]1NCC[C@H]2c3ccccc3N[C@@H]12	none (no result: SARS PLpro yeast, Pf growth 96h, RE007 growth inh, Pf growth 48h)
CC1CCN(C(=O)CNC(=O)c2ccc(Br)o2)CC1	none (no result: Pf growth 96h, NS1 inh, Pf growth 48h)
CC(=O)Nc1ccc(NC(=O)c2cc(-c3ccc(C)c(C)c3O)n[nH]2)cc1	Pf growth 96h 2.33µM, Pf growth 48h 11.7µM
COc1ccc(-c2cc(C3CCNCC3)[nH]n2)cc1	Pf growth 96h 2.33µM, Pf growth 48h 2.62µM
CC(=O)n1cc([C@H]2C=C(C(=O)N3CCN(Cc4ccccc4)CC3)O[C@@H](OCCCCO)C2)c2ccccc21	Pf growth 96h 5.2µM, Pf growth 48h inconclusive
COc1ccccc1CNCC(O)(c1ccc(F)cc1)c1ccc(F)cc1	Pf growth 96h 4.7µM, Pf growth 48h 3.7µM
O=c1ccn(-c2cccc(C(F)(F)F)c2)nc1-c1ccn(-c2ccccc2)n1	Pf growth 48h 10.4µM
Cn1c2c(c(=O)n(C)c1=O)C(C(F)(F)F)(C(F)(F)F)N=C(CCC1CCCCC1)N2	Pf growth 96h 12µM, Pf growth 48h inconclusive
COc1cc(/C=N/Nc2nc(=O)[nH]nc2C)cc([N+](=O)[O-])c1O	Pf growth 96h 0.657µM, Pf growth 48h 1.17µM
Cc1ccc(NC(C)C(=O)N/N=C/c2ccc([N+](=O)[O-])s2)cc1 (stereo unspecified)	Pf growth 96h 14.7µM, Pf growth 48h inconclusive
CCCCCNC(=O)C1C(=O)Nc2ccccc2C(=O)N1c1ccc(OC)cc1 (stereo unspecified)	none (no result: SARS PLpro yeast, Pf growth 96h, NS1 inh, Pf growth 48h)
Cc1ccc(S(=O)(=O)N2CCCCC2)cc1NC(=O)COC(=O)c1ccccc1F	NS1 inh inconclusive
Clc1ccc2c(c1)C(N1CCNCC1)Cc1ccccc1S2 (stereo unspecified)	Pf growth 96h 13µM, Pf growth 48h 10µM
CC(C)(C)c1ccc(CNc2cc(N3CCOCC3)ccc2[N+](=O)[O-])cc1	Pf growth 48h 13.1µM
NC(=O)C1CCN(C(=O)Cc2ccsc2)CC1	Pf growth 96h inconclusive, Pf growth 48h inconclusive
O=C1/C(=C/c2ccccc2F)SC(=S)N1CCC(=O)N1CCCCC1CCO (stereo unspecified)	Pf growth 96h inconclusive, Pf growth 48h inconclusive
COc1cc(/C=N/NC(=O)c2ccccc2O)ccc1OCC(=O)Nc1ccccc1	Pf growth 48h inconclusive
COc1ccc(CN2CCNC(=O)C2CC(=O)N(C)CCC2CCOCC2)cc1OC (stereo unspecified)	Pf growth 96h inconclusive
Cc1ccc(NC(=O)CCN2C(=O)NC3(CCCC3)C2=O)cc1S(=O)(=O)N1CCOCC1	none (no result: NS1 inh)
Cc1c(C(=O)NCc2ccc3c(c2)OCO3)oc2ccc(S(=O)(=O)N3CCCCC3)cc12	Pf growth 96h inconclusive, NS1 inh inconclusive, Pf growth 48h 10.4µM
Cc1cc2c(SCC(=O)NC3CCCC3)ncnc2s1	none
CC(=O)c1ccc(NC(=S)NC(C)CCc2ccccc2)cc1 (stereo unspecified)	Pf growth 96h 9.3µM, Pf growth 48h inconclusive
Cc1ccc(C)c(NC(=O)CN(C)C(=O)c2ccc3[nH]c4c(c3c2)CC(C)CC4)c1 (stereo unspecified)	Pf growth 96h inconclusive, Pf growth 48h inconclusive (no result: NS1 inh)
CNCCCCOc1ccccc1-c1ccccc1	none
Cc1cc(C)c(S(=O)(=O)N2CCN(c3ccc([N+](=O)[O-])c(NCC4CCCO4)c3)CC2)c(C)c1 (stereo unspecified)	Pf growth 96h inconclusive
CCN1CCN(c2nc(SC)nc3sc4c(c23)CC(C)(C)OC4)CC1	Pf growth 48h 1.65µM
CCN(C(=O)Cn1c(=O)n2nc(CCn3nc(C)cc3C)nc2c2ccccc21)c1cccc(C)c1	Pf growth 96h 2.62µM
CC(=O)n1cc([C@@H]2C=C(C(=O)N3CCN(Cc4ccccc4)CC3)O[C@H](OCc3ccc(CO)cc3)C2)c2ccccc21	Pf growth 96h 3.3µM, Pf growth 48h 0.93µM
O=C(N/N=C/c1ccc([N+](=O)[O-])s1)C(O)c1ccccc1 (stereo unspecified)	Pf growth 96h 2.33µM, Pf growth 48h 4.65µM
CC(=O)N1CC(C)Sc2ccc(S(=O)(=O)NC3CCCCC3C)cc21 (stereo unspecified)	none
CCCS(=O)(=O)N1CCc2ccc(NC(=O)C3CCCO3)cc2C1 (stereo unspecified)	Pf growth 48h inconclusive
CC1CCCC(C)N1C(=O)Cn1c(SCC(=O)Nc2ccc3c(c2)OCO3)nc2ccccc21 (stereo unspecified)	Pf growth 96h 13µM, Pf growth 48h inconclusive

Bioassay records as filed in PubChem BioAssay.
